The list is not random: actives were taken first. Their share in the collection is about 19%.
TDP1 cell CPT – growth inhibition of DT40 Tdp1-/-;hTDP1 cells with camptothecin (screen for TDP1 inhibitors); 420,000 compounds, 12% hits; Potency, µM (titrated, usually from 46.2 µM), most hits filed as inhibitors; chicken DT40 Tdp1-/-;hTDP1 cells + 20 nM CPT, ATP luminescence, 48 h; further: nearly all actives have a fitted effect of over 55% in size
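Chicken DT40 Tdp1-/- cells complemented with human TDP1, 400 cells/well, exposed to compounds plus 20 nM camptothecin for at least 48 h at 37 C; viability read as ATP content by CellTiter-Glo luminescence.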
HT1080 IDH1KD tx – kills HT-1080 cells with IDH1 knockdown; HT-1080 IDH1 knockdown viability, ATP luminescence, 48 h; Potency, µM (series often up to 46.1 µM), hits mostly cytotoxic; 360,000 compounds, 2% hits; AID 686971
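Cytotoxicity counter-line: IDH1KD HT-1080, 48 h, CellTiter-Glo. Curves classed by r2, magnitude and activity.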
HT1080NT lethal – kills 2HG-producing HT-1080-NT fibrosarcoma cells | HT-1080-NT fibrosarcoma viability, CellTiter-Glo ATP luminescence, 48 h | Potency, µM (doses to about 46.1 µM), hits mostly cytotoxic | 360,000 compounds, 1.6% hits;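 further: NT is the 2HG producing partner of a matched IDH1 knockdown line; nearly all actives have a fitted effect of over 55% in size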
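A 48-hour cytotoxicity screen used HT-1080-NT cells plated 2 hours before compound delivery. ATP-based CellTiter-Glo luminescence measured viability, normalized to DMSO and no-cell controls.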
DT40 TDP1 no CPT – qHTS for Inhibitors of human tyrosyl-DNA phosphodiesterase 1 (TDP1): qHTS in cells in absence of CPT. Potency, µM (titrated, usually from 46.2 µM), usual class: inhibitors. 420,000 compounds, 15% hits. DT40 Tdp1-/- hTDP1 cells, no CPT, ATP luminescence, 48 h; further: nearly all actives have a fitted effect of over 55% in size
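Cells were dispensed at 400 per well, compounds added by pin tool, plates incubated ≥48 hr at 37 °C, then CellTiter-Glo added for 30 min at room temperature before luminescence reading. Line: DT40 Tdp1-/- complemented with hTDP1; camptothecin omitted.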
IL1B secr inh – blocks inflammasome-driven IL-1 beta release; THP-1 LPS/ATP IL-1B secretion, AlphaLISA, 16 h; stronger effect = lower value; activity change, % at 57.5 µM; 360,000 compounds, 4.7% hits; AID 743279; in the data active means activity change below about -50%; inconclusive means mostly about -30% to -49%
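THP-1 cells pretreated 1 hr with compounds (up to 57.5 uM final), then stimulated with LPS (250 ng/mL final) plus ATP (1.25 mM final); secreted IL-1B measured by AlphaLISA after 16 hr, decreased signal indicating inhibition.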
Hits are given with their value; n = inactive; u = inconclusive; x = no result given; ! = a repeat was not active. Unless noted, the call rests on the fitted dose curve; in most records, active means well fitted curve in the direction sought with a large enough effect; inconclusive means small, poorly fitted or top-dose-only effect, or another doubt; inactive means no such curve, though single readings can be large; an effect the other way counts as inactive or inconclusive.

SMILES | TDP1 cell CPT | HT1080 IDH1KD tx | HT1080NT lethal | DT40 TDP1 no CPT | IL1B secr inh
O=C(C=Cc1ccco1)c1ccco1 | n | n | n | n | u
O=C(c1ccc(-c2nc3ccccc3s2)s1)N1CCOCC1 | u | u | 8.2µM | u | n
CCn1cc(S(=O)(=O)CC(=O)Nc2cc(C)on2)c2ccccc21 | n | n | n | u | n
CC(=O)Nc1ccccc1C(=O)C(=O)Nc1cccc(C(=O)N2CC(C)CC(C)C2)c1 (centres undefined) | u | u | n | u | n
CCOc1ccc(N2CC(C(=O)N3CCN(C(=O)c4ccco4)CC3)CC2=O)cc1 (centres undefined) | n | n | n | n | n
CCN(CC)c1ccc(Nc2cc3n(c(=O)n2)CCc2cc(OC)c(OC)cc2-3)cc1 | n | u | 25.9µM | u | -94.8
CCNc1ncc2nc(-c3cn(C)c4ccccc34)c(=O)n(C)c2n1 | u | x | x | n | x
Cc1sc2nc(CSc3ccccc3)nc(N3CCC(C(N)=O)CC3)c2c1C | u | n | n | 21µM | -63
O=C1OC(N2C(=O)CC[C@H]2C(=O)Nc2ccc3c(c2)OCO3)c2ccccc21 (some centres undefined) | n | n | n | n | n
C/C(=N\NC(=O)c1nn(C)c(C)c1Br)c1cccc(NC(=O)c2ccoc2C)c1 | u | n | n | u | n
CCN(c1ccccc1)S(=O)(=O)c1ccc(Cl)c(NC(=O)CN2CCCCCC2)c1 | 20.6µM | u | u | 18.4µM | n
COc1ccc(Cl)cc1NC(=O)CN(C)C(=O)C1CCN(C(=O)Nc2ccccc2)CC1 | n | n | n | n | n
CCN1CCN(Cc2ccc(NC(=O)c3ccc(C)c(NC(=O)c4cncc(-c5cccs5)c4)c3)cc2C(F)(F)F)CC1 | 2.3µM | 18µM | 21µM | 1.6µM | -110
CCOc1ccc(CCNC(=O)CSCc2ccc(C)cc2)cc1OCC | u | n | n | u | n
COc1ccc(C(=O)NC(=S)Nc2cc(C)ccn2)cc1[N+](=O)[O-] | 16.4µM | n | n | u | n
CN(C(=O)COC(=O)CCC(=O)c1ccc(Cl)cc1)c1c(N)n(Cc2ccccc2)c(=O)[nH]c1=O | n | n | n | 18.4µM | n
FC(F)(F)c1nc(-c2cccnc2)ncc1-c1nnnn1-c1ccccc1 | u | n | n | 16µM | n
COC(=O)c1ccc(OC(=O)CS(=O)c2ccccc2[N+](=O)[O-])cc1 (centres undefined) | u | n | n | 26µM | n
Cc1cccc(Cc2c(C)nc3c(C(=O)NCc4ccco4)cnn3c2C)c1 | 22.4µM | u | u | 11.2µM | -77.8
Cc1ccc(NS(=O)(=O)c2ccc(C(=O)N3CCCC(C(F)(F)F)C3)cc2)cc1 (centres undefined) | u | n | n | u | n
N=C(CC(O)COc1ccccc1-c1ccccc1)N1CCCCC1 (centres undefined) | 5.2µM | x | x | 3.3µM | x
Cc1cc(C)cc(OCC(=O)OC/C(O)=C(\C#N)c2nc3ccccc3[nH]2)c1 | u | n | n | 21µM | -98
O=C(NCC1CCCCC1)c1cccc(-c2ccc(O)cc2)c1 | u | u | u | 21µM | -53
Cc1ccc(C)c(S(=O)(=O)N(C)C2(C)CCS(=O)(=O)C2)c1 (centres undefined) | n | n | n | n | n
COc1ccc(CCNC(=O)CCCn2c(=O)c3ccccc3n(CC(=O)Nc3cccc(C)c3)c2=O)cc1OC | u | x | x | 18.4µM | x
SMILES | TDP1 cell CPT | HT1080 IDH1KD tx | HT1080NT lethal | DT40 TDP1 no CPT | IL1B secr inh
Cc1nc2c(c(C)nn2-c2ccccc2)c(C)c1CCC(=O)Nc1ccc(F)cc1 | u | x | x | 18µM | x
CCc1ccccc1NC(=O)NNC(=O)CCc1ccc(OC)cc1 | n | n | n | n | n
Oc1ccccc1/C=N/NC(=S)NC1CC2CC1C1C=CCC21 (centres undefined) | 3.7µM | 8.2µM | u | 4.1µM | u
Cc1ccc(C(C)NC(=O)c2cc(C)oc2C)cc1 (centres undefined) | n | n | n | u | n
C=CCn1c(C)nnc1SCC(=O)N1c2ccccc2NC(=O)C1(C)C | n | n | n | u | n
COc1ccc(OC)c(/C=N/NC2=NS(=O)(=O)c3ccccc32)c1 | n | n | n | n | n
Cc1ccc(-n2nc3c(N4CCC(C(=O)N(C)Cc5ccccc5)CC4)nnc(C)c3c2C)cc1 | n | x | x | n | x
O=C(Nc1cccc2ccccc12)/C(=C/c1ccc([N+](=O)[O-])cc1)NC(=O)c1ccccc1 | 8.2µM | n | n | 20.6µM | n
O=c1c2cc3c(cc2n(Cc2cccc(F)c2)c(=O)n1Cc1nc(-c2ccccc2)no1)OCO3 | n | x | x | n | x

Compound activity (PubChem)
